Results on 9 molecules are retold here after PubChem BioAssay (Tox21).

A short description of assay [1]: qHTS assay to identify small molecule antagonists of the estrogen related receptor signaling pathway with the pleiotropic PPARgamma coactivator (PGC) from Tox21 10K library (AID 1224841; call rule not given here; note: actives are mostly falling curves and most rising ones were filed inactive; nearly all actives have a fitted effect of over 50% in size; note: potency is the fitted concentration of half-maximal effect). The procedure, abridged:
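Luminescence read-out (One-Glo luciferase reagent, 30 min at room temperature) from PGC/ERR cells exposed to DMSO-dissolved test compounds for 18 h at 37 C; cells, 2,000 per well, had been preincubated 6 h before compound transfer.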

The nature of assay [2]: qHTS assay to identify small molecule agonists of the estrogen related receptor signaling pathway with the pleiotropic PPARgamma coactivator (PGC) from Tox21 10K library (AID 1224842). Note: % is set by controls: 0 for no effect and ±100 for the full control effect; nearly all actives have a fitted effect of over 15% in size. The procedure, abridged:
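Luminescence from One-Glo (30 min, room temperature) measured after PGC/ERR cells had 18 h at 37 C with pinned compound (23 nL in DMSO). Cells had been seeded at 2,000 per well and pre-incubated 6 h.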
(In general: qHTS replaces the single test concentration by a dilution series.)

Assay [3] is described as follows: qHTS assay to identify small molecule agonists of H2AX (AID 1224845; active = well fitted activation curve with a large enough effect in the signal ratio in the repeat runs, not every such curve was filed as active; the % refers to the signal ratio; note: potency is the fitted concentration of half-maximal effect). The procedure, abridged:
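Phospho-H2AX Ser139 measured by HTRF (ex 320 nm; em 665 and 620 nm) after 24 hr antibody incubation. Compounds, 15 concentrations, 0.76% DMSO, were applied to CHO-K1 cells for 3hr at 37C before lysis.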

The nature of assay [4]: qHTS assay to identify small molecule antagonists of the estrogen related receptor (ERR) signaling pathway from Tox21 library (AID 1224848). Note: potency is the fitted concentration of half-maximal effect; nearly all actives have a fitted effect of over 50% in size. The method, boiled down: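 Luciferase luminescence (ONE-Glo, 30 min room temperature) was the read-out. Cells of the NTP-supplied ERR line, 2,000 per well, were given 6 h at 37 C before compound addition in DMSO and 18 h exposure at 37 C.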

Assay [5] can be described thus: qHTS RealTime-Glo MT Cell Viability Assay in HEK293 cells - 32 hour (AID 1224868). Note: nearly all actives have a fitted effect of over 50% in size. Note: potency is the fitted concentration of half-maximal effect. The method, boiled down:
(§1)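 Cells + reagent dispensed (600 cells/well, HEK293) → 5 h at 37 C/5% CO2 → 23 nL compound in DMSO pinned → 40 h at 37 C → luminescence read at 0, 8, 16, 24, 32, 40 h.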

Assay [6] is described as follows: A CellTox Green Cytotoxicity Assay to monitor cytotoxicity in HEK293 cells - 0 hour (AID 1224869). Note: % is set by controls: 0 for no effect and ±100 for the full control effect; nearly all actives have a fitted effect of over 50% in size. The procedure, abridged: (§2)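 Read-out: fluorescence of a cell-impermeant cyanine dye staining DNA of dead cells, proportional to cytotoxicity. HEK293, 600 cells/well with reagent, compound (23 nL DMSO) added after 5 h; reads at 0, 8, 16, 24, 32, 40 h.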
Assay [7] in a line: qHTS RealTime-Glo MT Cell Viability Assay in HEK293 cells - 40 hour (AID 1224874). For max response: % is set by controls: 0 for no effect and ±100 for the full control effect. Note: nearly all actives have a fitted effect of over 50% in size. Note: potency is the fitted concentration of half-maximal effect. The following applies: RealTime-Glo luminescence; max response: active compounds read low. The method, boiled down:
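Luminescence readout at each listed time point; HEK293, 600 cells/well, RealTime-Glo MT reagent added with cells; compounds pinned (23 nL in DMSO) after 5 h at 37 C; continuous culture at 37 C.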

The nature of assay [8]: qHTS assay to identify small molecule agonists of the estrogen related receptor (ERR) signaling pathway from Tox21 library (AID 1224849; calls by dose curve; note: % is set by controls: 0 for no effect and ±100 for the full control effect; nearly all actives have a fitted effect of over 15% in size). To be noted: ERR reporter cell line, ONE-Glo luciferase, 18 h; at 92.4 µM (top of the series) unless noted. The procedure, abridged:
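Luminescence readout (ONE-Glo, 30 min RT) after 18 h compound exposure at 37 C of NTP-supplied ERR reporter cells; cells were plated 6 h before compound addition by pin tool.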

Assay [9] in a line: qHTS RealTime-Glo MT Cell Viability Assay in HepG2 cells - 24 hour (AID 1224867). The method, boiled down:
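Real-time, nonlytic viability: 600 HepG2 cells/well mixed with NanoLuc enzyme plus prosubstrate; 5 h settle, compound (DMSO) added by pintool; luminescence monitored over 40 h at 37 C.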

Assay [10] can be described thus: qHTS RealTime-Glo MT Cell Viability Assay in HepG2 cells - 40 hour (AID 1224870). Note: nearly all actives have a fitted effect of over 50% in size. Note: potency is the fitted concentration of half-maximal effect. The procedure, abridged: (§3)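 Real-time viability: cells seeded at 600 per well together with NanoLuc and cell-permeant prosubstrate, compounds added after 5 h incubation. Luminescence tracked at 0, 8, 16, 24, 32 and 40 h of exposure.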
Assay [11] in a line: A CellTox Green Cytotoxicity Assay to monitor cytotoxicity in HEK293 cells - 40 hour (AID 1224871). Note: nearly all actives have a fitted effect of over 45% in size. Note: potency is the fitted concentration of half-maximal effect. The method, boiled down:
as §2

A short description of assay [12]: qHTS RealTime-Glo MT Cell Viability Assay in HepG2 cells - 8 hour (AID 1224873). Note: % is set by controls: 0 for no effect and ±100 for the full control effect; nearly all actives have a fitted effect of over 55% in size. The method, boiled down: as §3
A short description of assay [13]: A CellTox Green Cytotoxicity Assay to monitor cytotoxicity in HEK293 cells - 24 hour (AID 1224875). Note: % is set by controls: 0 for no effect and ±100 for the full control effect; nearly all actives have a fitted effect of over 45% in size. The procedure, abridged: as §2
For assay [14], the target named is Thyrotropin receptor (Homo sapiens) (UniProt P16473). Briefly: qHTS assay to identify small molecule agonists of the thyroid stimulating hormone receptor (TSHR) signaling pathway (AID 1224843; calls by dose curve; note: nearly all actives have a fitted effect of over 45% in size; note: potency is the fitted concentration of half-maximal effect; for activation: % is set by controls: 0 for no effect and ±100 for the full control effect). The method, boiled down: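 Agonist activity read as cAMP rise via d2/cryptate HTRF competition, 1 h room-temperature detection, in HEK293 cells expressing TSHR. Fifteen-point titrations, each run in triplicate, with a 30 min room-temperature incubation beforehand.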
Sequence of Thyrotropin receptor (Homo sapiens) (P16473 whole entry, looked up): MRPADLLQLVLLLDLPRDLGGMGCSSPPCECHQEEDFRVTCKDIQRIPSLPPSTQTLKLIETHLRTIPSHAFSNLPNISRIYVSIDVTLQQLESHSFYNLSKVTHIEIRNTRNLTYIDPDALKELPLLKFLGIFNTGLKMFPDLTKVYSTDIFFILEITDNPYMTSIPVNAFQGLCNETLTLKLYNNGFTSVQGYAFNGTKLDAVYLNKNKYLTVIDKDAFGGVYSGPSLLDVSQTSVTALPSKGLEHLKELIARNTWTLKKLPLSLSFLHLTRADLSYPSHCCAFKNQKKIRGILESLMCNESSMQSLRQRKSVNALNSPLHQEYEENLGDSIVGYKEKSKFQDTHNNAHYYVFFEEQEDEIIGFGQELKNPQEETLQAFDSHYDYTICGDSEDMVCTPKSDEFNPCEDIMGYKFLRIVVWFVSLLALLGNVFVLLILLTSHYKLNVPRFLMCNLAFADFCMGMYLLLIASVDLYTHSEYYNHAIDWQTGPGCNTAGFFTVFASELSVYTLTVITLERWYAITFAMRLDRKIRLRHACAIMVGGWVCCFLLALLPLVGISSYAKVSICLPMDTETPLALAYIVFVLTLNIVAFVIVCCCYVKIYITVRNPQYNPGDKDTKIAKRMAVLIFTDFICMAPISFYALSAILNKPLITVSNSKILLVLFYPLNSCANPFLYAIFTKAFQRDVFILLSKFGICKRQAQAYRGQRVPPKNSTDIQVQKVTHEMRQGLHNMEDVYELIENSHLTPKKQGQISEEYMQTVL

The nature of assay [15]: qHTS assay to identify small molecule agonists of the hypoxia (HIF-1) signaling pathway - cell viability counter screen (AID 1224844; calls by dose curve; note: nearly all actives have a fitted effect of over 50% in size; note: potency is the fitted concentration of half-maximal effect). The procedure, abridged:
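CellTiter-Glo luminescence read-out, 30 min RT, taken in the same wells as the beta-lactamase HRE reporter assay; HRE-bla ME-180 cells, 0.5% dialyzed FBS, 17 hr compound treatment at 37C, 5% CO2.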

Assay [16] in a line: qHTS assay to identify small molecule agonists of the hypoxia (HIF-1) signaling pathway (AID 1224846; active = well fitted activation curve with a large enough effect in the signal ratio in the repeat runs, not every such curve was filed as active; the % refers to the signal ratio; note: % is set by controls: 0 for no effect and ±100 for the full control effect). The procedure, abridged: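 Beta-lactamase FRET read-out (CCF4-AM substrate) from ME-180 cells carrying an HRE-driven bla reporter, after 17 hrs compound exposure at 37C/5% CO2. Cells were seeded at 2,000 per well in 0.5% dialyzed FBS medium and preincubated 5 hrs.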
Assay [17] is described as follows: qHTS assay to identify small molecule agonists of H2AX - cell viability counter screen (AID 1224847; calls by dose curve; note: nearly all actives have a fitted effect of over 30% in size; note: potency is the fitted concentration of half-maximal effect). The method, boiled down: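 We seed wild-type CHO-K1 cells overnight, treat them for 3 hr at 37C with compounds in 15-concentration series, and quantify remaining viability by CellTiter-Glo luminescence.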
Assay [18] is described as follows: A CellTox Green Cytotoxicity Assay to monitor cytotoxicity in HepG2 cells - 16 hour (AID 1224876). Note: % is set by controls: 0 for no effect and ±100 for the full control effect; nearly all actives have a fitted effect of over 45% in size. The method, boiled down:
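HepG2, 600 cells/well premixed w/ CellTox Green; 5 h settle, 37 C/5% CO2; pintool cpd add (DMSO); 37 C, 40 h; fluorescence read at 0, 8, 16, 24, 32, 40 h.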

The nature of assay [19]: qHTS RealTime-Glo MT Cell Viability Assay in HEK293 cells - 16 hour (AID 1224872). The method, boiled down:
as §1

Values without a mark were called inactive. Results filed as inconclusive are left out. Activity calls are given as the source filed them. Unless noted, calls come from the whole dose curve; as a rule, active = well fitted curve in the direction sought with a large enough effect in the repeat runs; inconclusive = weak or mixed curves; inactive = no such curve, though single readings can be large; an effect the other way counts as inactive or inconclusive.

`CCCCCCCCCCCCCCCCCCNC(=O)OC1CCN(C(=O)OC[C@H](COC(=O)N(Cc2cccc[n+]2CC)C(=O)c2ccccc2OC)OC)CC1`: the Potency in [1] was 11.9 µM (active); in assay [4], 10.6 µM (active); in assay [5], 9.52 µM (active); in [7], 9.52 µM (active). The Potency result in [2], in assay [3] and in assay [6] was “inactive” in each case.

On to `COc1cc([C@@H]2c3cc4c(cc3[C@@H](O[C@@H]3O[C@@H]5CO[C@@H](C)O[C@H]5[C@H](O)[C@H]3O)[C@H]3COC(=O)[C@H]23)OCO4)cc(OC)c1O`, for which the Potency result in [1], in [9], in assay [6], in assay [10], in assay [11] and in [12] was “inactive” in each case. For the same molecule, the Potency entry in [13] is “inactive”. Moreover, the figures for the Potency in assay [4], in [5] and in assay [7] were 3.81 µM (active), 0.861 µM (active) and 0.684 µM (active), respectively. Moreover, the activity change, positive = activation in [8] was -61.8%.

As to `Cc1ccc(N=Nc2c(O)ccc3ccccc23)c(C)c1`, the Potency entry in assay [14], in assay [3], in [16], in [17], in assay [9] and in [5] was “inactive” each time. The Potency entry in assay [6], in assay [10], in assay [11], in [12], in assay [13] and in assay [18] was “inactive” throughout. In assay [15], the Potency was 21.3 µM (active). The max response in assay [7] was -8.3%.

As for `c1ccc2c(c1)-c1ccc3ccc4cccc5cc-2c1c3c45`, the Potency entry in assay [14], in [15], in assay [3], in assay [17], in assay [9] and in assay [5] was “inactive” throughout. Also, the Potency result in [10], in [19], in [12], in [13] and in [18] was “inactive” each time. Moreover, the max response in assay [7] is 8.42%.

On to `c1ccc(C[P+](c2ccccc2)(c2ccccc2)c2ccccc2)cc1`, for which the Potency is 3.44 µM (active) in [1]; 101 µM (active) in [17]; 1.72 µM (active) in assay [4]; 1.55 µM (active) in assay [5]; 4.9 µM (active) in [11]; 1.38 µM (active) in [7]. Besides, the Potency entry in assay [2], in [15], in [3], in assay [9], in [6] and in [10] was “inactive” throughout. Besides, the Potency result in [12], in assay [13] and in assay [18] was “inactive” throughout. Besides, the activity change, positive = activation in assay [8] was -56.8%.

Regarding `CC/C=C\C/C=C\C/C=C\CCCCCCCC(=O)OC`, the Potency result in assay [15], in assay [16], in assay [9], in [5], in assay [6] and in assay [10] was “inactive” in each case. Further, the Potency entry in assay [19], in assay [12], in assay [13] and in [18] was “inactive” throughout. Further, the max response in [7] was -12.1%.

Regarding `O=[N+]([O-])c1ccc(CO)cc1`, the Potency entry in [15], in assay [3], in assay [16], in assay [17], in assay [9] and in assay [5] was “inactive” in each case. For the same molecule, the Potency result in assay [6], in [11], in assay [13] and in assay [18] was “inactive” each time. In assay [7], the max response was 7.7%.

On to `CCCCC/C=C\C=C\C(=O)OCC`, for which the Potency in [15] is 51 µM (active); in assay [3] it was 59 µM (active); in assay [10], 51 µM (active); in assay [11], 20.3 µM (active); in assay [7], 57.2 µM (active). For the same molecule, the Potency result in assay [17], in [6], in assay [13] and in assay [18] was “inactive” throughout.

Turning to `CC(C)(c1ccc(Oc2ccc(N)cc2)cc1)c1ccc(Oc2ccc(N)cc2)cc1`, the Potency is 27.3 µM (active) in assay [14], 24.5 µM (active) in assay [15], 80 µM (active) in [17] and 21.9 µM (active) in assay [7]. For the same molecule, the Potency result in assay [9], in [6], in assay [10], in assay [11], in [13] and in assay [18] was “inactive” in each case.
